Experimental data published in PubChem BioAssay AID2012 (Sanford-Burnham Center for Chemical Genomics, 2009).
Out of some 290,000 compounds screened, about 2,700 (0.93%) were called active. No rule for the calls is given here. The entries come from a sample that favours actives as a whole.

Target: Eukaryotic translation initiation factor 4H (Homo sapiens) (UniProt Q15056)
Experiment: eIF4H binding inhibition – biochemical, uHTS, fluorescence polarization, translation initiation inhibitor project, primary screen (AID 2012);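 also: calls also rest on retests at 20 µM and on dose response follow-up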
Settings: eIF4H fluorescence polarization binding assay, stronger effect = higher value

| SMILES | inhibition (at 35 µM) | inhibition (confirmation average, at 20 µM) |
| --- | --- | --- |
| COc1ccc(Cl)cc1NC(=O)CCN1CCOCC1 | -3.3% (inactive) |  |
| CC(=O)N1CCN(c2ccccc2NC(=S)NC(=O)c2cc3ccccc3o2)CC1 | -11.7% (inactive) |  |
| O=C(NCc1ccccc1Cl)C1CCN(S(=O)(=O)c2cccc3nonc23)CC1 | 9.7% (inactive) |  |
| CC(=O)Nc1ccc(NC(=O)c2sc3nc4c(c(-c5ccc(C)cc5)c3c2N)CCC4)cc1 | -0.5% (inactive) |  |
| COc1cnc(-c2ccccn2)nc1Oc1ccc(C(C)(C)C)cc1 | 11.9% (inactive) |  |
| Cc1ccc(OCC(=O)Nc2ccc(C(=O)O)cc2NC(=O)COc2ccc(C)c(C)c2)cc1C | 4.8% (inactive) |  |
| CO/N=C(\N)c1ccc([N+](=O)[O-])cc1 | 0.6% (inactive) |  |
| CN(C(=O)COC(=O)c1nc(Cl)ccc1Cl)C1CCS(=O)(=O)C1 (stereo not drawn) | 10.5% (inactive) |  |
| COc1cccc(CNS(=O)(=O)c2csc(C(N)=O)c2)c1 | 5.7% (inactive) |  |
| CCOc1ccc(NC(=O)c2cccc3c2C(=O)N(CC2CCCO2)C3)cc1 (stereo not drawn) | 3% (inactive) |  |
| COc1cc(C(=O)OCC(=O)NC(C)CCc2ccccc2)cc(OC)c1OC (stereo not drawn) | 5.2% (inactive) |  |
| CCc1nc(N2CCN(C(C)=O)CC2)c2c3c(sc2n1)CCCC3 | -5.1% (inactive) |  |
| O=C(c1cccs1)N(C(=O)c1cccs1)c1ccccn1 | -8.6% (inactive) |  |
| CN1CCN(C(=O)c2ccccc2NC(=O)COc2ccccc2Cl)CC1 | -9.2% (inactive) |  |
| CCn1cc(C(=O)NCCC(=O)NCCO)c(=O)c2cc3c(cc21)OCO3 | 13.7% (inactive) |  |
| O=C1c2ccccc2C(=O)N1CCOc1ccc(F)cc1 | 0.9% (inactive) |  |
| COc1ccc(C)cc1Nc1nc(C)nc2c1oc1ccccc12 | -11.2% (inactive) |  |
| O=C1OCC2=C1C(c1ccccc1)CC(=O)N2c1cccc(F)c1 (stereo not drawn) | 4.2% (active) | 96.6% |
| CCCC(=O)N1CCc2[nH]c3ccccc3c2C1 | -0.2% (inactive) |  |
| CCc1ccccc1S(=O)(=O)Cc1ccc(C(=O)NCCc2ccccc2)o1 | -13% (inactive) |  |
| CN(CCOc1ccccc1)C(=O)c1cc(COc2c(F)cccc2F)on1 | -0.6% (inactive) |  |

| SMILES | inhibition (at 35 µM) | inhibition (confirmation average, at 20 µM) |
| --- | --- | --- |
| Cc1cc(/C=N/Nc2ccc([N+](=O)[O-])cn2)c(C)n1-c1cccc(C(=O)O)c1 | 54.4% (active) |  |
| Cc1ccc(NC(=O)CSc2nn3c(=O)c(C)nnc3s2)cc1Cl | -27.5% (inactive) |  |
| Cc1ccc(CNC(=O)CCN2C(=O)[C@@H]3Cc4ccccc4CN3C2=O)cc1 | -3.4% (inactive) |  |
| CCCc1ccc(OCC(O)CN2CCN(CCO)CC2)cc1 (stereo not drawn) | -2.4% (inactive) |  |
| CCOc1ccc(Br)cc1S(=O)(=O)N1CCC(C(=O)O)CC1 | -7.6% (inactive) |  |
| CNc1nc(-c2ccccc2)cc(-c2ccccc2)n1 | -3.9% (inactive) |  |
| COc1ccc(Nc2ccc([N+](=O)[O-])cn2)cn1 | 82% (inactive) | 20.1% |
| Cc1cc(C)n2nc(SCC(N)=O)nc2n1 | -5.6% (active) | 113% |
| O=C(COC(=O)CCC(=O)c1cccs1)NCc1ccco1 | 87% (active) | 63.4% |
| Cc1c(CCC(=O)O)c(=O)oc2cc3occ(-c4ccccc4)c3cc12 | 14.4% (inactive) |  |
| C/C(=N\NC(=O)COc1ccc(C)cc1[N+](=O)[O-])c1ccc2c(c1)OCCO2 | -2.1% (inactive) |  |
| CC(C)CN(CC(C)C)C(=O)CN1c2cccc3cccc(c23)S1(=O)=O | -14.9% (inactive) |  |
| COc1ccc(S(=O)(=O)NCCCCOc2ccc(Cl)cc2)cc1 | 25.8% (inactive) |  |
| Cc1cc(=O)[nH]c(SCc2cc(Cl)ccc2OC(F)F)n1 | -16.4% (inactive) |  |
| O=C(NCC(=O)N1CCN(c2ccccc2O)CC1)c1ccc2ccccc2c1 | 6% (inactive) |  |
| N#Cc1ccccc1CN1C(=O)S/C(=C/c2cccn2-c2cccc(C(=O)O)c2)C1=O | 81.6% (active) | 74.8% |
| CCNCc1cc2cc(C)ccc2[nH]c1=O | 24% (inactive) |  |
| O=C(N/N=C/c1cccc([N+](=O)[O-])c1)c1ccncc1 | 0.8% (inactive) |  |
| COc1ccc(Nc2ncnc3ccc(Br)cc23)c(OC)c1 | -9.9% (inactive) |  |
| O=C(OCC1O[C@@H](OC(=O)c2cc(O)c(O)c(O)c2)[C@@H](OC(=O)c2cc(O)c(O)c(O)c2)[C@@H](OC(=O)c2cc(O)c(O)c(O)c2)[C@@H]1OC(=O)c1cc(O)c(O)c(O)c1)c1cc(O)c(O)c(O)c1 (stereo partly drawn) | 92% (active) |  |
| COc1cccc(S(=O)(=O)NCc2ccc(C(=O)NCc3ccccn3)cc2)c1 | -1% (inactive) |  |

| SMILES | inhibition (at 35 µM) | inhibition (confirmation average, at 20 µM) |
| --- | --- | --- |
| COc1ccc(C(=O)OCC(=O)NCC2CCCCC2)cc1S(=O)(=O)N1CCCc2ccccc21 | -7.1% (inactive) |  |
| CSCCC(NC(=O)c1ccco1)C(=O)OCC(=O)Nc1ncc(Cl)c(C)c1Cl (stereo not drawn) | 4.5% (inactive) |  |
| O=C(CN1CCCC1)N1CCN(c2ccccc2)CC1 | -11.2% (inactive) |  |
| O=C(c1ccc(Br)o1)N(c1ccccn1)C1CCCCC1 | 55.5% (active) | 99.6% |
| O=C1CC(N2CCN(c3ccc(F)cc3)CC2)C(=O)N1c1ccccc1 (stereo not drawn) | -4% (inactive) |  |
| COc1ccc(N(CC(=O)Nc2cc(OC)ccc2OC)S(=O)(=O)c2c(C)noc2C)cc1 | -10.2% (inactive) |  |
| COc1ccc(C(=O)/C=C/c2ccc(-c3ccccc3)cc2)cc1CSCC(=O)O | 82.3% (inactive) | 47.3% |
| CN1CCc2nc(SC(C(=O)O)c3ccccc3)c(C#N)c(-c3cccs3)c2C1 (stereo not drawn) | 76.7% (active) |  |
| Cc1cc(C)cc(OCC(=O)NNC(=O)CCN2C(=O)c3ccccc3C2=O)c1 | 2.3% (active) | 87.4% |
| COc1ccccc1C1=Nc2cccc3cccc(c23)N1 | 99.8% (active) | 108% |
| COc1ccc(NC(=O)C2=CC(c3ccc(OC)c(OC)c3)=NS(=O)(=O)N2C)cc1 | 1.5% (inactive) |  |
| COCc1ccc(CN2CCC(Oc3ccc(C(=O)NCc4ccccn4)cc3)CC2)o1 | -2.5% (inactive) |  |
| CS(=O)(=O)c1ccc2c(c1)SC1=NC(=O)/C(=C/c3ccco3)C(=N)N12 | 93.9% (active) |  |
| Cc1cc2ccccc2n1CCNC(=O)COc1ccc2ccccc2c1 | 21% (inactive) |  |
| O=[N+]([O-])c1cc([N+](=O)[O-])c(Oc2cc(F)cc(F)c2F)cc1NN1CCCCC1 | 0.2% (inactive) |  |
| CC(=O)N(CN1C(=O)C2CC=CCC2C1=O)c1cccc(Cl)c1 (stereo not drawn) | 26% (inactive) |  |
| O=C(O)c1cccc(N2C(=O)Nc3ccccc3N2O)c1 | 1% (inactive) |  |
| CCC(=O)N1CCCc2ccccc21 | 100% (active) |  |
| CCN(C(=O)COC(=O)c1cc(S(=O)(=O)N2CCc3ccccc32)ccc1OC)C1CCS(=O)(=O)C1 (stereo not drawn) | 3.9% (active) | 71.9% |
| Cc1nc2nc(SCC(=O)NCc3ccco3)nn2c(C)c1Cc1ccccc1 | 3.5% (inactive) |  |
| CC(C(=O)Nc1ccc(O)c(C(=O)O)c1)N1C(=O)/C(=C/c2cccs2)SC1=S (stereo not drawn) | -4.3% (inactive) |  |
